Compound activity from PubChem.
NS1 function inh: inhibitors of influenza NS1 protein function; Potency, µM (top dose mostly 46.1 µM), without a hit: at the highest dose activity, positive = more growth; 0.4% of 270,000 active; further: potency means the concentration at half of the fitted maximal effect; actives are rising curves; nearly all actives have a fitted effect of over 50% in size
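Recovery from NS1-induced slow growth read by OD600 in budding yeast switched to galactose assay medium (pH 6.0, -URA) at 1:100 dilution. Compound 23 nl per well; the matching strain lacking NS1 serves as control.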
Pf growth 48h: P. falciparum growth inhibition at 48 hours (one generation). Potency, µM (highest dose often 28.7 µM), inactives show at the top dose activity change, negative = inhibition, hits mostly inhibitors. P. falciparum luciferase growth in erythrocytes, 48 h. AID 504832. 5.9% of 310,000 active; active means well fitted inhibition curve with a large enough effect; inconclusive means small, poorly fitted or top-dose-only effect, or another doubt; inactive means no such curve, though single readings can be large or run the other way; further: potency means the concentration at half of the fitted maximal effect; on the % scale 0 is the no-effect control and ±100 the full control effect
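Firefly luciferase activity from engineered P. falciparum reports growth; inhibitors lower the luminescent signal. Cultures contained 2% hematocrit erythrocytes at 0.1% final parasitemia.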
CHX counter: counter-screen hit for Shiga toxin inhibitors, cycloheximide | 12% of 300,000 active | max response, % | AID 2314 | cell reporter, cycloheximide protein synthesis inhibition counterscreen; in the data active means max response mostly above about 13%, no sharp cut-off; inactive means mostly below about 14%; further: read at 38.3 µM for the half of the compounds with a filed dose; 0% is about no effect
Pf growth 96h: inhibits malaria parasite growth, 96 h. 6.9% of 320,000 active. P. falciparum luciferase reporter growth, 96 h. Potency, µM (highest dose often 28.7 µM), for inactives: at the highest dose activity change, negative = inhibition, hits mostly inhibitors; active means well fitted inhibition curve with a large enough effect; inconclusive means small, poorly fitted or top-dose-only effect, or another doubt; inactive means no such curve, though single readings can be large or run the other way; further: potency means the concentration at half of the fitted maximal effect; on the % scale 0 is the no-effect control and ±100 the full control effect
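P. falciparum expressing integrated firefly luciferase, in erythrocytes at 2% hematocrit, 0.05% parasitemia, incubated with compounds 96 h at 37 C, 5% CO2. Growth inhibition read as loss of luminescence; two-generation exposure targets delayed-death apicoplast inhibitors.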
SARS PLpro yeast: SARS-CoV PLP inhibition in yeast; S. cerevisiae expressing SARS-CoV PLpro, growth rescue; 0.19% of 330,000 active; Potency, µM (titrated, usually from 32.9 µM), for inactives: top-dose activity, positive = growth rescue, most hits filed as activators; further: potency means the concentration at half of the fitted maximal effect; 0% is about no effect; nearly all actives have a fitted effect of over 55% in size
Shiga inhibitor: blocks Shiga toxin action in Vero cells. Vero cells, Shiga toxin protein synthesis inhibition reporter. inhibition, % at 38.7 µM. AID 2315. 9.2% of 290,000 active; in the data active means inhibition mostly above about 28%, no sharp cut-off; inactive means mostly below about 43%; further: 0% is about no effect
The depositor's hits bear a star. The list is not random: actives were taken first. Their share in the collection is about 21%. Unless noted, the call rests on the fitted dose curve.

`COc1ccc(NC(=O)C(OC)c2ccccc2)cc1Cl` (stereo not drawn) gave NS1 function inh -1%, Pf growth 48h -2%, CHX counter 7, Pf growth 96h 231%, SARS PLpro yeast 14% and Shiga inhibitor 8.
`Cc1ccc(C(=O)Nc2c(C)cc(C)c3cccnc23)cc1` gave NS1 function inh 1%, Pf growth 48h -1%, CHX counter 2, Pf growth 96h inconclusive, SARS PLpro yeast -8% and Shiga inhibitor -11.
O=C(NC1CCCCC1)c1nn2c(C(F)(F)F)cc(-c3ccco3)nc2c1Br was read as NS1 function inh 1%, Pf growth 48h 16%, CHX counter -2, Pf growth 96h -10%, SARS PLpro yeast 6% and Shiga inhibitor 1.
`Cn1c(N)c(Sc2ccccc2[N+](=O)[O-])c(=O)n(C)c1=O` gave NS1 function inh -11%, Pf growth 48h 18%, CHX counter -5, Pf growth 96h 9%, SARS PLpro yeast 0% and Shiga inhibitor 3.
`O=[N+]([O-])c1ccc(Cl)c(NC(=S)N2CCCC2)c1` gave NS1 function inh 0%, Pf growth 48h 36%, CHX counter 33*, Pf growth 96h 24%, SARS PLpro yeast 17% and Shiga inhibitor 50*.
`Cc1cc(N2CCOCC2)n2ncc(-c3ccccc3)c2n1` gave NS1 function inh -19%, Pf growth 48h 55%, CHX counter 34*, SARS PLpro yeast -12% and Shiga inhibitor 100*.
`CCN(CC(=O)Nc1c(F)cccc1F)C(=O)Cc1c(C)nc2ccccc2c1C` gave Pf growth 48h inconclusive, Pf growth 96h inconclusive and SARS PLpro yeast -11%.
`CCOc1ccccc1N(C(=O)c1ccco1)C(C(=O)NC1CCCC1)c1cccs1` (stereo not drawn) gave NS1 function inh -7%, Pf growth 48h 0%, CHX counter -2, Pf growth 96h inconclusive, SARS PLpro yeast -1% and Shiga inhibitor 2.
Screening CCOC(=O)C(=O)Nc1nc(-c2ccc3c(c2)CCN3C(=O)C2CC2)c(C)s1 returned NS1 function inh 9%, Pf growth 48h 5%, CHX counter 20*, Pf growth 96h -25%, SARS PLpro yeast -1% and Shiga inhibitor 47.
For COc1cccc2cc(C(=O)CS(=O)(=O)c3ccc(C)cc3)c(=O)oc12 the results were NS1 function inh 6%, Pf growth 48h 4%, CHX counter -3, Pf growth 96h 4.7µM*, SARS PLpro yeast -1% and Shiga inhibitor 19.
For CCC(=O)Nc1nc(-c2ccc3c(c2)OCCO3)cs1 the results were NS1 function inh -9%, Pf growth 48h 98%, CHX counter 31*, Pf growth 96h 187%, SARS PLpro yeast -17% and Shiga inhibitor active.
`Cc1ccc(Cl)cc1N1CCN(C(=O)C2CCCN(S(=O)(=O)c3cnc[nH]3)C2)CC1` (stereo not drawn) gave NS1 function inh -9%, Pf growth 48h inconclusive, CHX counter -1, Pf growth 96h inconclusive, SARS PLpro yeast 3% and Shiga inhibitor 21.
O=C(NCC(=O)N1CCCC1)c1ccc(Br)cc1 was read as NS1 function inh 6%, Pf growth 48h 20%, CHX counter 10, Pf growth 96h 53%, SARS PLpro yeast -1% and Shiga inhibitor 83.
Screening CCOC(=O)c1[nH]ncc1CN1CCN(Cc2ccccc2)C(CCO)C1 (stereo not drawn) returned NS1 function inh 6%, Pf growth 48h 20%, CHX counter -3, Pf growth 96h inactive, SARS PLpro yeast -2% and Shiga inhibitor 2.
CC1CCN(C(=O)Cn2nnc(-c3ccc([N+](=O)[O-])cc3)n2)CC1 was read as NS1 function inh 2%, Pf growth 48h 47%, CHX counter 3, Pf growth 96h 15µM*, SARS PLpro yeast -4% and Shiga inhibitor 14.
For COc1ccc(/C=N/Nc2nc(C(=O)O)cs2)cc1 the results were NS1 function inh 13%, Pf growth 48h 159%, CHX counter 25*, Pf growth 96h 0%, SARS PLpro yeast inconclusive and Shiga inhibitor 34*.
CC(Oc1ccc2c3c(c(=O)oc2c1)CCC3)C(=O)NC1CCN(Cc2ccccc2)CC1 (stereo not drawn) was read as NS1 function inh 3%, Pf growth 48h inconclusive, CHX counter -4, Pf growth 96h inconclusive, SARS PLpro yeast -3% and Shiga inhibitor -1.
